Inconclusive results are not listed. A number with no mark means an inactive call. Activity calls are given as the source filed them. Calls come from the whole dose curve; as a rule, active = well fitted curve in the direction sought with a large enough effect; inconclusive = small, poorly fitted or top-dose-only effect, or another doubt; inactive = no such curve, though single readings can be large; an effect the other way counts as inactive or inconclusive.
Potency is the fitted concentration of half-maximal effect.

The target of the first test is Calcium and integrin-binding protein 1 (Homo sapiens) (UniProt Q99828). As to the kind of experiment: Confirmatory qHTS for Identification of Calcium Integrin Binding Protein 1 (CIB1) Competitor (AID 1508617). Note: nearly all actives have a fitted effect of over 65% in size. The note with it: CIB1 binding competition assay, biochemical qHTS. The essentials: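 Binding competition between test compounds and fluorescent alphaIIb peptide for 1 uM CIB1-GST is monitored by FP at 480/540 nm. Final compound range is up to 114 uM; unlabeled peptide serves as reference competitor.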
Calcium and integrin-binding protein 1 (Homo sapiens), sequence (Q99828 whole entry, looked up): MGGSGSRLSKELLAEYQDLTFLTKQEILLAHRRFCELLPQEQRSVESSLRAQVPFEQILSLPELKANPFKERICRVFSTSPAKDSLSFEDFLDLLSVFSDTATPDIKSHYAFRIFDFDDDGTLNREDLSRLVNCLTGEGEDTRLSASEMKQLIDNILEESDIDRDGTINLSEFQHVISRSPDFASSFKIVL
(qHTS replaces the single test concentration by a dilution series.)
Turning to `COc1ccc(CC(NC(C)=O)C(=O)O)cc1` (centres undefined), the Potency was 50.1 µM (active).
On to `Cc1c(Cc2ccc3ccccc3n2)c2cc(F)ccc2n1CC(=O)O`, for which the Potency is 50.1 µM (active).
On the same count and under the same terms, the same measure for `CC(=O)NC(Cc1c[nH]c2ccccc(=O)c12)C(=O)O` (centres undefined): 44.7 µM (active).

The next test has the same target. As to the kind of experiment: Primary qHTS for Identification of Calcium Integrin Binding Protein 1 (CIB1) Competitor (AID 1508620).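 For activity change, negative = inhibition: GST tagged CIB1 binding a fluorescein labelled alphaIIb integrin peptide tracer; top concentration of the series differs between compounds; % is set by controls: 0 for no effect and ±100 for the full control effect.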 The note with it: CIB1-GST / FITC-alphaIIb peptide fluorescence polarization; series mostly up to 57.7 µM; activity change, negative = inhibition: at the top concentration. In short, it runs like this:
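CIB1-GST (1 uM final) and compound incubated 15 min at room temperature before adding FITC-alphaIIb peptide tracer (100 nM final). Competition for binding read by fluorescence polarization (ex 480, em 540) after another 15 min at room temperature.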
Turning to `COc1cc(O)cc2c1C(=O)OC(C)CCCCCCC2` (centres undefined), the “activity change, negative = inhibition” value is -1.17% [at 114 µM].
Consider `C/C=C(\C)C1C(C)=CC2CCC(OS(=O)(=O)O)C(C)C2C1/C=C/C=C/C(=O)O` (centres undefined), for which the “activity change, negative = inhibition” value is 3.42%.
Same read-out and setting: the result for `C=C1Cc2c(Cl)cc3[nH]c4c5c3c2[C@@]2(O)[C@@H]1C[C@@H]2C(C)(C)O[C@H]5C1CC[C@@]2(O)[C@@]35O[C@@H]3[C@H]3OC(C)(C)[C@H]3O[C@H]5CC[C@]2(C)[C@@]41C` (some centres undefined) reads 3.88% [at 30.2 µM].
The same measure, in the same setting: the result for `C=C1C(=O)O[C@@H]2C[C@]3(C)[C@@H](CCC(C)=O)[C@@H]3C[C@H]12` reads 2.23% [at 114 µM]; that for `COC(=O)[C@@H](NC(=O)[C@H](CC(C)C)NC(=O)N(Cc1ccccc1)C[C@@H](O)[C@H](Cc1ccccc1)NC(=O)OC(C)(C)C)C(C)C`, 5.04% [at 30.2 µM].
For the compound `CC1(C)CC[C@]2(C(=O)O)CC[C@]3(C)C(=CCC4[C@@]5(C)CC[C@H](O[C@H]6O[C@H](C(=O)O)[C@@H](O)[C@H](O[C@@H]7O[C@H](CO)[C@H](O)[C@H](O)[C@H]7O)[C@H]6O)C(C)(C)C5CC[C@]43C)[C@@H]2C1` (some centres undefined), the “activity change, negative = inhibition” value is -1.9% [at 30.2 µM].
Turning to `CC(=O)NC1C(OC2CCC3(C)C(CCC4(C)C3CC=C3C5CC(C)(C)CCC5(C(=O)O)C(O)CC34C)C2(C)C)OC(CO)C(O)C1O` (centres undefined), the “activity change, negative = inhibition” value was 3.4% [at 30.2 µM].
Same read-out and setting: the result for `CC1=CCC2C(C)(C)CCCC2(C)C1CC12OC1C(O)C(CO)=CC2O` (centres undefined) reads -1.56%; that for `COC(=O)[C@H](c1ccccc1Cl)N1CCC2SC(=O)C=C2C1` (some centres undefined), -1.6% [at 114 µM].
Still for that read-out and setting: the result for `C=C1C(=O)OC2CC(COC(=O)C(C)C)=C(C(C)CCCOC(C)=O)[C@@H](OC(C)=O)C12` (some centres undefined) reads 3.31%; that for `COCCCc1sc(-c2ccccc2)nc1C(=O)Nc1ccccc1-c1nc2cc(CN3CCCC3)cnc2s1`, 1.27%.
Still for that read-out and setting: the same measure for `CCC(C)/C=C(C)/C=C/C1=CC2=C(Cl)C(=O)C(C)(O)C(=O)C2(O)C(OC)O1` (centres undefined): 48%.
For `COc1cc(O)c(C(=O)O)c(CCc2ccccc2)c1`, the “activity change, negative = inhibition” value was -0.0599% [at 114 µM].
In the case of `C=C1CC[C@@]2(OC1)O[C@H]1CC3[C@@H]4CC=C5C[C@H](O[C@H]6OC[C@@H](O)C(O)[C@@H]6O[C@@H]6O[C@@H](C)[C@H](O)[C@@H](O[C@@H]7O[C@H](CO)[C@@H](O)[C@H](O)[C@H]7O)[C@H]6O)C[C@@H](O)[C@]5(C)C4CC[C@]3(C)[C@H]1[C@@H]2C` (some centres undefined), the “activity change, negative = inhibition” value is 0.758% [at 30.2 µM].
For `CC1OC(OC2CCC3(C)C(CCC4(C)C3C=CC35OCC6(CCC(C)(C)CC63)CCC45C)C2(C)CO)C(OC2OC(CO)C(O)C(O)C2O)C(O)C1OC1OC(CO)C(O)C(O)C1O` (centres undefined), the “activity change, negative = inhibition” value was -6.19% [at 30.2 µM].
On to `C/C=C(\C)C(=O)OC1CC2C(CC=C3CC(OC4CC(OC)C(OC5CC(OC)C(OC6CC(OC)C(OC7CC(OC)C(OC8CC(OC)C(OC9OC(CO)C(O)C(O)C9O)C(C)O8)C(C)O7)C(C)O6)C(C)O5)C(C)O4)CCC32C)C2(O)CCC(C(C)=O)C12C` (centres undefined), for which the activity change, negative = inhibition was 0.354% [at 12.4 µM].
Same read-out and setting: the same measure for `CC(=O)O[C@@H]1C=C2[C@H](CC[C@@]3(C)[C@@]2(O)CC[C@H]2Cc4c([nH]c5ccccc45)[C@@]23C)O[C@@H]1C(C)(C)O`: 1.49%; for `CC(CCO)CCC1C2(C)CCCC(C)(C)C2CC[C@@]1(C)O` (some centres undefined): 3.29%.
On the same count and under the same terms, the result for `COCCN1CCC(C(=O)NO)(S(=O)(=O)c2ccc(Oc3ccc(OC(F)(F)F)cc3)cc2)CC1` reads -4.64% [at 114 µM]; that for `CC(NC(=O)[C@H](Cc1ccccc1)NC(=O)OCc1ccccc1)C(=O)CF` (some centres undefined), 2.64% [at 114 µM]; that for `COC(=O)c1[nH]c(=O)c2ccccc2c1-c1ccc[nH]1`, -4.31% [at 114 µM].
The same measure, in the same setting: the same measure for `CN1CCCC1Cc1c[nH]c2ccc(CCS(=O)(=O)c3ccccc3)cc12` (centres undefined): 1.37% [at 114 µM].
Take `Cc1c(Cc2ccc3ccccc3n2)c2cc(F)ccc2n1CC(=O)O`: the Potency is 44.7 µM (active).
Regarding `C=CCC/C=C/C#CCCCCCCCC[C@H]1C(=O)O[C@H](C)[C@@H]1O`, the “activity change, negative = inhibition” value is -4.91%.
Turning to `C=C(C)[C@@H]1CC[C@]2(C(=O)O)CC[C@]3(C)[C@H](CCC4[C@@]5(C)CCC(=O)C(C)(C)C5C(O)C[C@]43C)C12` (some centres undefined), the “activity change, negative = inhibition” value was -0.62%.
On the same count and under the same terms, the same measure for `C/C(=C\C(=O)C(C)C1CCC2C3=C(CCC21C)C1(C)CCC(=O)C(C)(C)C1(O)CC3)C(C)(C)O` (centres undefined): -5.71%; for `C=C(C)[C@H]1CC[C@]2(C(=O)O)CC[C@]3(C)C(CCC4[C@@]5(C)CCC(=O)C(C)(C)C5CC[C@]43C)C12` (some centres undefined): -12.1%; for `COc1c(C)c(OCC=C(C)C)cc2c1CNC2=O`: -7.6% [at 114 µM].
Still for that read-out and setting: the same measure for `COc1ccc(C2COc3cc(O)ccc3C2)c(O)c1OC` (centres undefined): 4.42% [at 114 µM].
The same measure, in the same setting: the result for `Cc1c(-c2ccc3c(c2)OCO3)oc2ccc(C(O)C(C)O)cc12` (centres undefined) reads 1.39%.
In the case of `C/C=C/C=C/C=C/C(=O)O[C@@H]1C=C(CO)[C@](O)(CO)[C@@]2(C)CCCC(C)(C)[C@H]12`, the “activity change, negative = inhibition” value is -0.583%.
For `CCC(C)/C=C(C)/C=C/C1=CC2=CC(=O)C(C)(O)C(OC(C)=O)C2CO1` (centres undefined), the “activity change, negative = inhibition” value was 12.3%.
Still for that read-out and setting: the result for `C[C@@H]1O[C@@H](O[C@H]2[C@H](OC(=O)[C@]34CCC(C)(C)C[C@H]3C3=CCC5[C@@]6(C)CC[C@H](O[C@@H]7O[C@H](CO[C@@H]8OC[C@H](O)[C@H](O)[C@H]8O)[C@@H](O)[C@H](O)[C@H]7O)C(C)(C)C6CC[C@@]5(C)[C@]3(C)C[C@H]4O)OC[C@@H](O)[C@@H]2O)[C@H](O)[C@H](O[C@@H]2OC[C@](O)(CO)[C@H]2O)[C@H]1O[C@@H]1OC[C@H](O)[C@H](O[C@@H]2OC[C@@H](O)[C@H](O)[C@H]2O)[C@H]1O` (some centres undefined) reads 2.98% [at 12.4 µM].
On to `CC1=C2C[C@H]3OC(=O)[C@H](O)[C@@]4(O)[C@@H](C)[C@@H](O)[C@H](O)C([C@@]2(C)[C@H](O)[C@@H](O)C1)[C@@]34C` (some centres undefined), for which the “activity change, negative = inhibition” value is -12.9%.
The same measure, in the same setting: the result for `CCC(C)/C=C(C)/C=C/C(=O)C1CCC(O)C(C)(O)C1=O` (centres undefined) reads -3.84% [at 114 µM]; that for `CC(=O)N[C@H]1[C@H](O[C@H]2CC[C@]3(C)C4CC=C5[C@@H]6CC(C)(C)CC[C@]6(C(=O)O)[C@H](O)C[C@@]5(C)[C@]4(C)CC[C@H]3C2(C)C)O[C@H](CO)[C@@H](O)[C@@H]1O` (some centres undefined), 3.68% [at 30.2 µM].

Values taken from PubChem BioAssay (NCATS).
